{"source": "PubChem BioAssay (EPA / NIEHS)", "note": "Values joined by “and” are separate entries in the source; they are usually repeats but may differ in a detail not shown here. Identical values can stand only once. Inconclusive results are not listed. Some structures have more than one record in an assay (separate samples or runs), and their calls can disagree. Active and inactive are the calls of the source. How the source made its calls: active means hit-call score of the fitted dose curve at least 0.9, where 1 is the maximum; inconclusive means response in the unintended direction; inactive means score below 0.9.", "data": [{"molecular_target": "Retinoic acid receptor RXR-alpha (Homo sapiens) (UniProt P19793)", "sequence (P19793 whole entry, looked up)": "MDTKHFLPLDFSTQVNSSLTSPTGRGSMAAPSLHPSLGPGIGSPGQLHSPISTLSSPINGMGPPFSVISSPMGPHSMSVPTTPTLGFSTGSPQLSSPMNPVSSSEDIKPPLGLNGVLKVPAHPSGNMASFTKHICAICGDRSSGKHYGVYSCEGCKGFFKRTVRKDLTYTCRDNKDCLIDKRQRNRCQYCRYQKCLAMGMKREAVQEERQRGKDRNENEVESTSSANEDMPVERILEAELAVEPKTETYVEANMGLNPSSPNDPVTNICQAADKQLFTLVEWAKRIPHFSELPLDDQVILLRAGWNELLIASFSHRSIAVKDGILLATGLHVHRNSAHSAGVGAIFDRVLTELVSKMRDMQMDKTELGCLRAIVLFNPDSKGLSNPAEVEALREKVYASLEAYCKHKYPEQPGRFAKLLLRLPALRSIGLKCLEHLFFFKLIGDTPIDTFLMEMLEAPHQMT", "assay": "OT_NURR1_NURR1RXRa_1440: Odyssey Thera (OT) 24-hour HEK293T Protein Complementation Assay for Nurr1/retinoid X receptor (RXR) (AID 2283386)", "protocol": "OT_NURR1_NURR1RXRa_1440 is a cell-based assay that uses HEK293T, a human kidney cell line, with measurements taken at 24 hours after chemical dosing in a 384-well plate.OT_NURR1_NURR1RXRa_1440 is one of one assay component(s) measured or calculated from the OT_NURR1_NURR1RXRa_1440 assay. It is designed to make measurements of protein fragment complementation, a form of binding reporter, as detected with fluorescence intensity signals by Protein-fragment Complementation technology.Data from the assay component OT_NURR1_NURR1RXRa_1440 was analyzed into 1 assay endpoint. This assay endpoint, OT_NURR1_NURR1RXRa_1440, was analyzed in the positive analysis fitting direction relative to DMSO as the negative control and baseline of activity. Using a type of binding reporter, measures of receptor for gain-of-signal activity can be used to understand the binding at the pathway-level as they relate to the gene RXRA. Furthermore, this assay endpoint can be referred to as a primary readout, because the performed assay has only produced 1 assay endpoint. To generalize the intended target to other relatable targets, this assay endpoint is annotated to the nuclear receptor intended target family, where the subfamily is non-steroidal.\nProtein-fragment complementation assay, or PCA, is a method for the identification and quantification of protein-protein interactions. In the PCA, the proteins of interest (\"bait\" and \"prey\") are each covalently linked to fragments of a third protein (e.g. DHFR, which acts as a \"reporter\"). Interaction between the bait and the prey proteins brings the fragments of the reporter protein in close proximity to allow them to form a functional reporter protein whose activity can be measured.", "values": [{"molecule": "CC#C[C@]1(O)CC[C@H]2[C@@H]3CCC4=CC(=O)CCC4=C3[C@@H](c3ccc(N(C)C)cc3)C[C@@]21C", "outcome": "inactive", "AC50": "0.416 µM (active)"}, {"molecule": "C#C[C@]1(O)CC[C@H]2[C@@H]3CCC4=CC(=O)CC[C@@H]4[C@H]3CC[C@@]21C", "outcome": "inactive"}, {"molecule": "CCCCCCCCCCCCN1CCCC1=O", "AC50": "11.7 µM (active)"}, {"molecule": "CC[C@H](c1ccc(O)cc1)[C@@H](CC)c1ccc(O)cc1", "outcome": "inactive"}, {"molecule": "CCc1ccc(CCOc2ccc(CC3SC(=O)NC3=O)cc2)nc1", "note": "(stereo not given)", "AC50": "36.2 µM (active) and 41.7 µM (active)"}, {"molecule": "Cc1oc(-c2ccccc2)nc1CCOc1ccc(C[C@H](Nc2ccccc2C(=O)c2ccccc2)C(=O)O)cc1", "AC50": "0.214 µM (active)"}, {"molecule": "NC(=O)N1C(=O)C(C(=O)c2cc(Cl)cs2)c2cc(F)c(Cl)cc21", "note": "(stereo not given)", "outcome": "inactive", "AC50": "32.9 µM (active)"}, {"molecule": "CCCCCCCCC(=O)O", "outcome": "inactive"}, {"molecule": "CCC(=C(c1ccc(O)cc1)c1ccc(OCCN(C)C)cc1)c1ccccc1", "outcome": "inactive"}, {"molecule": "CCCCCCCCCCCCc1ccccc1S(=O)(=O)O", "outcome": "inactive"}, {"molecule": "c1ccc2cc3c(ccc4ccccc43)cc2c1", "outcome": "inactive", "AC50": "79.7 µM (active)"}, {"molecule": "CCc1nn(C2CCCCC2)c2cc(C3(C#N)CCC(C(=O)O)CC3)ccc12", "note": "(stereo not given)", "AC50": "79.7 µM (active) and 73.6 µM (active)"}, {"molecule": "CC(O)C(=O)O", "note": "(stereo not given)", "outcome": "inactive"}, {"molecule": "OCCC(F)(F)C(F)(F)C(F)(F)C(F)(F)C(F)(F)C(F)(F)F", "outcome": "inactive"}, {"molecule": "O=C(O)c1ccccc1C(c1ccc(O)cc1)c1ccc(O)cc1", "outcome": "inactive"}, {"molecule": "COC(=O)CCCCC(=O)OC", "outcome": "inactive"}, {"molecule": "COCC(C)O", "note": "(stereo not given)", "outcome": "inactive"}, {"molecule": "Cc1cc(C)c(O)c(C)c1", "outcome": "inactive"}, {"molecule": "c1ccc2c(c1)ccc1ccccc12", "outcome": "inactive"}, {"molecule": "CC(=O)CC(C)(C)O", "outcome": "inactive"}, {"molecule": "CN(C)C=O", "outcome": "inactive"}, {"molecule": "CC(C)CCCCCCOC(=O)CCCCC(=O)OCCCCCCC(C)C", "outcome": "inactive"}, {"molecule": "CCCCOCCO", "outcome": "inactive"}, {"molecule": "OC1CCC(C2CCCCC2)CC1", "note": "(stereo not given)", "outcome": "inactive"}, {"molecule": "CC(C)(C)c1cc(C(C)(C)C)c(O)c(C(C)(C)C)c1", "AC50": "85 µM (active)"}, {"molecule": "CC[C@H](C)[C@@H](C(=O)O)n1sc2ccccc2c1=O", "outcome": "inactive"}, {"molecule": "c1ccc2c(c1)Cc1ccccc1-2", "outcome": "inactive"}, {"molecule": "CCOC(=O)CC(O)(CC(=O)OCC)C(=O)OCC", "outcome": "inactive"}, {"molecule": "COCC(C)OCC(C)O", "note": "(stereo not given)", "outcome": "inactive"}, {"molecule": "CCCCCCCCCCCCCCCS(=O)(=O)Oc1ccccc1", "outcome": "inactive"}, {"molecule": "O=c1c(-c2ccc(O)cc2)coc2cc(O)ccc12", "outcome": "inactive", "AC50": "14.4 µM (active) and 27 µM (active)"}, {"molecule": "Nc1cccc2c(N)cccc12", "outcome": "inactive"}, {"molecule": "CN1CCC[C@H]1c1cccnc1", "outcome": "inactive"}, {"molecule": "CC(=O)NC1(c2cccc(F)c2)CCN(CC[C@@]2(c3ccc(Cl)c(Cl)c3)CN(c3ccccc3)C(=O)CO2)CC1", "outcome": "inactive"}, {"molecule": "COc1ccc([N+](=O)[O-])cc1N", "outcome": "inactive"}, {"molecule": "CCC(C)(C)C1CCC(O)CC1", "note": "(stereo not given)", "outcome": "inactive"}]}]}
